# Screening data as filed in PubChem BioAssay.
# HSF-1 act: HSF-1 activators, primary screen, NIH3T3-HGL cells, MG132 stress, luminescence, single point. NIH3T3-HGL HSF-1 luciferase reporter, 8 h; 100% = twice DMSO control signal. activation, % at 9 µM. actives 1.7% (n = 300,000). AID 504408, 2011;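 active = mean replicate activation of at least 50% with a set share of replicates each reaching 50%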;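 also: 0% = median of the neutral control wells and 100% = twice that signal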
# esBAF inh: Bmi1 luciferase reporter increase in mESCs, primary screen, esBAF inhibitor project, mouse ES cells, Bmi1 luciferase knock-in, single point; reporter increase, % at 12.5 µM; actives 2% (n = 350,000); 24 h; 100% = twice the neutral-well signal; in the data active = activation above about 40%;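 also: 0% = median of the plate's neutral control wells and 100% = double that signal; a rise in the Bmi1 reporter signal indicates esBAF inhibition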
# HSF1 inh: HSF1 inhibitors in luciferase reporter cells, primary screen, cell-based, NIH3T3, luminescence; NIH3T3-HGL HSE-luciferase, MG132-induced, luminescence 8 h; hits give low values; actives 0.77% (n = 300,000); activity change, negative = inhibition, % at 7.5 µM (by protocol);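 active = more than half of replicate wells show activity change below -50%, luminescence cut by over half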;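 also: luciferase reports HSF-1 transcriptional activity via heat shock element; 0% = median of DMSO wells and -100% = zero luminescence signal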
# MITF TRPM1 HTS: activators of MITF-driven TRPM1 promoter reporter, primary screen, cell-based, SK-MEL-5, luciferase, single point; SK-MEL-5 TRPM1-promoter luciferase, 24 h; % of positive control, neutral wells = 0; actives 0.75% (n = 300,000); activation, % at 12.5 µM; AID 588334, 2011;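 active = mean activation of at least 80% with every replicate also reaching 80%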;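 also: 0% = neutral control wells and 100% = parthenolide positive control wells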
# SMARCA2 act: SMARCA2 (BRM) function activators, primary screen, cell-based, luminescence, high throughput; AID 652017, 2013; activation, % at 9.1 µM; actives 1% (n = 370,000); MG213 cells, MMTV-luciferase reporter, dexamethasone, overnight; in the data active = activation above about 7.8%;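 also: 0% = vehicle wells and 100% = reference activator wells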
# Wnt act: Wnt/beta-catenin pathway activators, primary screen, cell-based, plate reader, single point; Wnt/beta-catenin reporter cell assay, activator; activation, % at 9.35 µM; actives 1.2% (n = 300,000); AID 743398, 2014; in the data active = activation above about 30%, passing the limit was not always enough;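 also: 0% = neutral control wells and 100% = positive control wells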
# An asterisk follows results filed as active; / = not tested or not shown. Only some compounds are listed: those with a hit (about 4.3% of all), similar ones and a draw of the others.
SMILES,HSF-1 act,esBAF inh,HSF1 inh,MITF TRPM1 HTS,SMARCA2 act,Wnt act
Cc1ccc(/C=C/C(=O)c2ccccc(=O)c2O)cc1C,76*,/,43,-7,-2,5
CC(C)CC#Cc1ccc2c(c1)O[C@@H](CN(C)C)[C@H](C)CN([C@H](C)CO)S2(=O)=O,/,-10,/,/,/,/
CO[C@@H]1CN(C)C(=O)c2cc(NC(C)=O)ccc2OC[C@@H](C)NC[C@@H]1C,/,-1,/,/,/,/
Cc1cccc2sc(NC(=O)C3CCCO3)nc12 (stereo not given),63*,74*,30,75,2,/
C[C@H](CO)N1C[C@H](C)[C@@H](CN(C)C)Oc2c(NC(=O)Nc3ccc4c(c3)OCO4)cccc2C1=O,/,10,/,/,/,/
COc1ccccc1-c1c(C#N)c(N)nc2c1CCc1ccccc1-2,60*,/,41,-50,-5,/
CO[C@H]1CN(C)C(=O)c2cc(NC(=O)c3cccc(Oc4ccccc4)c3)ccc2OC[C@H](C)NC[C@H]1C,/,-7,/,/,/,/
COc1ccccc1C#Cc1ccc2c(c1)O[C@H](CN(C)C(C)=O)[C@H](C)CN([C@H](C)CO)S2(=O)=O,/,-10,/,/,/,/
O=C(Nc1nc(-c2ccc(Cl)cc2Cl)cs1)C1CCCO1 (stereo not given),13,/,5,12,-2,1
Cc1ccc(Cc2c(-c3cccc(Br)c3)nc3ccc(C)cn23)cc1,/,/,/,/,6,-1
CO[C@H]1CN(C)C(=O)c2cc(NC(C)=O)ccc2OC[C@H](C)N(CCC(F)(F)F)C[C@@H]1C,/,-12,/,/,/,/
COc1ccccc1CNC(=O)C[C@H]1CC[C@H]2[C@@H](COC[C@H](O)CN2Cc2cccc(-c3ccncc3)c2)O1,/,2,/,/,/,/
O=C(Nc1ccc2oc(-c3ccccc3)nc2c1)c1ccccc1F,47,51*,24,58,2,/
NC(=O)c1ccc(-c2noc(-c3cccc(Cl)c3)n2)cc1,/,40,/,125*,3,36*
CC(C(=O)Nc1ccccc1Br)N1c2cccc3cccc(c23)S1(=O)=O (stereo not given),67*,-1,35,-7,-1,-2
CC(=O)Oc1c(C)cc(Cl)cc1C(=O)Nc1ccc([N+](=O)[O-])cc1Cl,56*,/,21,-50,-4,-27
Cn1c(N/N=C/c2c[nH]c3ccccc23)nc2ccccc21,61*,/,36,44,3,13
COc1cc(/C=C(/C#N)C(=O)c2c(C)[nH]c3ccccc23)ccc1OCC#N,68*,-2,42,-7,2,-1
CCN(C[C@@H]1[C@H](c2ccccc2)[C@@H](CO)N1C(C)=O)C(=O)c1ccccn1,/,2,/,/,/,/
COC(=O)c1ccc(CSc2nnc(N)s2)cc1,14,30,1,32,-1,/
Cc1ccc(NC(=O)c2cnccn2)cc1,4,/,3,63,3,5
Fc1ccc(-c2cn3cc(C(F)(F)F)cc(Cl)c3n2)cc1,83*,46*,43,39,6,49*
Cc1ccc(C2=NN(C(=S)Nc3ccccc3)C(c3ccco3)C2)cc1 (stereo not given),61*,80*,39,71,5,/
Cc1cc(OCc2cc(C(=O)NC(C)c3c(C)nn(C)c3C)no2)cc(C)c1Cl (stereo not given),54*,83*,36,46,0,1
COc1ccc2c(c1)c(/C=N/Nc1nc3ccccc3[nH]1)c(C)n2C,206*,/,213,/,-8,57*
Cc1ccc(N=N/C(=C\O)C(=O)c2ccc(Cl)cc2)cc1,-64,17,-64*,-15,3,-2
COc1ccc(-n2nc(C(=O)NCC(=O)N3CCOCC3)c3ccccc3c2=O)cc1Cl,56*,11,13,6,-1,-2
COCCCNC(=O)COc1ccc(Cl)c(C)c1,20,10,-1,/,-3,7
CC(C)(C)c1ccc(C(=O)c2c[nH]c(C(=O)NCc3cccnc3)c2)cc1,40,55*,2,/,0,/
